The record followed here is PubChem BioAssay (Tox21).

Test [1] is described as follows: qHTS assay to identify small molecule agonists of the peroxisome proliferator-activated receptor delta (PPARd) signaling pathway - cell viability counter screen (AID 743211). Further: nearly all actives have a fitted effect of over 55% in size. Further: potency means the concentration at half of the fitted maximal effect. The essentials:
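Tox21 library compounds, delivered in DMSO, were incubated 17 h with PPARd-bla HEK293H cells; cytotoxicity was taken from CellTiter-Glo luminescence read 30 min after reagent addition.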

Test [2] can be described thus: qHTS assay to identify small molecule agonists of the farnesoid-X-receptor (FXR) signaling pathway - cell viability counter screen (AID 743218). Further: nearly all actives have a fitted effect of over 45% in size. Further: potency means the concentration at half of the fitted maximal effect. The essentials:
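Luminescence from CellTiter-Glo, read after 30 min at RT, reports viability of GeneBLAzer FXR-UAS-bla HEK 293T cells treated 16 h with compounds in the wells used for the beta-lactamase reporter.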

Test [3] can be described thus: qHTS assay to identify small molecule agonists of the vitamin D receptor (VDR) signaling pathway - cell viability counter screen (AID 743224). Further: nearly all actives have a fitted effect of over 50% in size. Further: potency means the concentration at half of the fitted maximal effect. The essentials:
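Cytotoxicity counter screen: VDR-bla cells, 16 h compound exposure at 37C, 5% CO2; CellTiter-Glo luminescence, 30 min RT, same wells as bla read.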
A general note: Quantitative high-throughput screening tests each substance at several concentrations.

Test [4] can be described thus: qHTS assay to identify small molecule antagonists of the vitamin D receptor (VDR) signaling pathway - cell viability counter screen (AID 743225). Further: nearly all actives have a fitted effect of over 50% in size. Further: potency means the concentration at half of the fitted maximal effect. The essentials:
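Same-well multiplex: following 16 h treatment of HEK 293T cells carrying a UAS-driven beta-lactamase reporter with compound and agonist (3 nM final), and a 2 h FRET substrate step, CellTiter-Glo was added and luminescence read after 30 min.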

Test [5] can be described thus: qHTS assay to identify small molecule agonists of the NFkB signaling pathway - cell viability counter screen (AID 1159515; calls by dose curve; further: potency means the concentration at half of the fitted maximal effect; nearly all actives have a fitted effect of over 55% in size). The essentials:
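ME-180 NFkB-bla cells, 2,000/well; overnight attach; compound 5 hr, 37 C/5% CO2; LiveBLAzer substrate 1.5 hr RT; then CellTiter-Glo in same wells, 30 min RT, luminescence read.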

A short description of test [6]: qHTS assay to identify small molecule agonists of the endoplasmic reticulum stress response signaling pathway - cell viability counter screen (AID 1159517; calls by dose curve; further: nearly all actives have a fitted effect of over 50% in size; further: potency means the concentration at half of the fitted maximal effect). A digest of the protocol: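 ESRE-bla HeLa cells (1,500/well) were plated overnight at 37 C and exposed to compounds for 5 hr. After the 2 hr beta-lactamase substrate read, CellTiter-Glo went into the same wells, and luminescence was read after 30 min at room temperature.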

A short description of test [7]: qHTS assay to identify small molecule antagonists of the retinoid-related orphan receptor gamma (ROR-gamma) signaling pathway - cell viability counter screen (AID 1159520). Further: nearly all actives have a fitted effect of over 50% in size. Further: potency means the concentration at half of the fitted maximal effect. The essentials: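 Cytotoxicity was read from cellular ATP (CellTiter-Glo luminescence) after 16 hr at 37 C with 1 uM doxycycline induction. The inducer was added 2 hr after compound transfer to Tet-on ROR gamma CHO cells.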

The target of test [8] is Nuclear receptor ROR-gamma (Homo sapiens) (UniProt P51449). As to the kind of experiment: qHTS assay to identify small molecule antagonists of the retinoid-related orphan receptor gamma (ROR-gamma) signaling pathway (AID 1159521; further: nearly all actives have a fitted effect of over 50% in size; further: potency means the concentration at half of the fitted maximal effect). A digest of the protocol:
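Inducible-expression reporter assay: doxycycline (1 uM final) switched on RORγ in CHO cells bearing a ROR response element-luciferase construct, with test compounds present from 2 h beforehand. Decreased luminescence after 16 h defined antagonist activity.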

Test [9] is described as follows: qHTS assay to identify small molecule agonists of the AP-1 signaling pathway - cell viability counter screen (AID 1159525; calls by dose curve; further: nearly all actives have a fitted effect of over 55% in size; further: potency means the concentration at half of the fitted maximal effect). A digest of the protocol: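 Intracellular ATP by Cell Titer Glo luminescence (30 min, RT) in the same ME-180 AP-1-bla wells after the 5 h compound exposure at 37 °C. Normalised to tetra n-octyl ammonium bromide and DMSO controls.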
Test [10] deals with Peroxisome proliferator-activated receptor delta (Homo sapiens) (UniProt Q03181). As to the kind of experiment: qHTS assay to identify small molecule agonists of the peroxisome proliferator-activated receptor delta (PPARd) signaling pathway (AID 743212; calls by dose curve). The essentials:
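Beta-lactamase reporter readout: a ratiometric FRET signal from the LiveBLAzer substrate after 2 h at room temperature. Compound exposure at 37 °C in PPARδ-bla HEK293H cells driven by an upstream activator sequence.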

Test [11] can be described thus: qHTS assay to identify small molecule antagonists of the peroxisome proliferator-activated receptor delta (PPARd) signaling pathway - cell viability counter screen (AID 743213). Further: nearly all actives have a fitted effect of over 50% in size. Further: potency means the concentration at half of the fitted maximal effect. A digest of the protocol: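 Agonist-stimulated (L165041, 300 nM final) HEK293H PPARd UAS-bla cells are exposed to compounds for 17 h at 37 C, and ATP-based luminescence (CellTiter-Glo) from the same wells reports cytotoxicity.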

Test [12] concerns the target Peroxisome proliferator-activated receptor delta (Homo sapiens) (UniProt Q03181). As to the kind of experiment: qHTS assay to identify small molecule antagonists of the peroxisome proliferator-activated receptor delta (PPARd) signaling pathway (AID 743215; active means well fitted inhibition curve with a large enough effect in the signal ratio in the repeat runs, not every such curve was filed as active; the % refers to the signal ratio; further: series mostly up to about 62 µM). A digest of the protocol: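 HEK293H GeneBLAzer PPARd UAS-bla reporter cells; cpd + L165041 300 nM final, 17 h 37 C; LiveBLAzer B/G FRET substrate 2 h RT; fluorescence intensity read-out. Antagonist mode.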

Test [13] is described as follows: qHTS assay to identify small molecule antagonists of the farnesoid-X-receptor (FXR) signaling pathway - cell viability counter screen (AID 743221; active means well fitted cell-killing curve with a large enough effect in the repeat runs, not every such curve was filed as active; further: nearly all actives have a fitted effect of over 50% in size; further: potency means the concentration at half of the fitted maximal effect). A digest of the protocol: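 Cytotoxicity is taken from ATP luminescence (CellTiter-Glo, 30 min, room temperature) in FXR-bla HEK 293T cells previously incubated 16 h at 37 C with compound and chenodeoxycholic acid at 50 uM final.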

Test [14] in a line: qHTS assay to identify small molecule agonists of the endoplasmic reticulum stress response signaling pathway (AID 1159516; active means well fitted activation curve with a large enough effect in the signal ratio in the repeat runs, not every such curve was filed as active; the % refers to the signal ratio). A digest of the protocol:
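HeLa ESRE-bla reporter line; cpd 5 h, 37 C/5% CO2; LiveBLAzer B/G FRET substrate 2 h RT; ex 405, em 460/530 nm.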

Test [15] in a line: qHTS assay to identify small molecule agonists of the AP-1 signaling pathway (AID 1159526; calls by dose curve).
The target of test [16] is Retinoic acid receptor RXR-alpha (Homo sapiens) (UniProt P19793). As to the kind of experiment: qHTS assay to identify small molecule agonists of the RXR signaling pathway (AID 1159527; calls by dose curve; further: nearly all actives have a fitted effect of over 35% in size). The essentials:
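Compounds in DMSO were added to RXR-alpha-UAS-bla HEK 293T cells kept in 2% charcoal-stripped serum, and incubated 16 hr at 37 C with 5% CO2. Reporter signal came from a 2 hr B/G FRET substrate step.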

The target of test [17] is Bile acid receptor (Homo sapiens) (UniProt Q96RI1). The test can be described thus: qHTS assay to identify small molecule antagonists of the farnesoid-X-receptor (FXR) signaling pathway (AID 743217; active means well fitted inhibition curve with a large enough effect in the signal ratio in the repeat runs, not every such curve was filed as active; the % refers to the signal ratio). The essentials:
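Read-out: beta-lactamase FRET fluorescence (LiveBLAzer B/G substrate, 2 h, room temperature) in GeneBLAzer FXR-UAS-bla HEK 293T cells. Compounds were co-dosed with 50 uM chenodeoxycholic acid (final) and incubated 16 h at 37 °C.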

Test [18] has the same target. The test can be described thus: qHTS assay to identify small molecule agonists of the farnesoid-X-receptor (FXR) signaling pathway (AID 743220; active means well fitted activation curve with a large enough effect in the signal ratio in the repeat runs, not every such curve was filed as active; the % refers to the signal ratio). A digest of the protocol: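 FXR-UAS-bla HEK 293T cells carrying a UAS-driven beta-lactamase reporter were plated for 5 h at 37C/5% CO2, then exposed to DMSO-dissolved Tox21 10K compounds for 16 h at 37C. A LiveBLAzer B/G FRET substrate was loaded for 2 h at room temperature before fluorescence reading.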

Test [19] addresses Vitamin D3 receptor (Homo sapiens) (UniProt P11473). The test can be described thus: qHTS assay to identify small molecule agonists of the vitamin D receptor (VDR) signaling pathway (AID 743222; calls by dose curve). The essentials:
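Beta-lactamase reporter readout (LiveBLAzer B/G FRET, 2 h RT) in VDR-bla cells after 16 h compound treatment at 37C, 5% CO2; cells pre-incubated 4 h before pin transfer of DMSO solutions.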

Test [20] shares this target. The test can be described thus: qHTS assay to identify small molecule antagonists of the vitamin D receptor (VDR) signaling pathway (AID 743223; active means well fitted inhibition curve with a large enough effect in the signal ratio in the repeat runs, not every such curve was filed as active; the % refers to the signal ratio). The essentials:
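Quantitative HTS in VDR-bla reporter cells stimulated with 1alpha,25-dihydroxyvitamin D3, 3 nM final. Compound exposure 16 h, 37C, 5% CO2. Read-out: beta-lactamase FRET substrate fluorescence, 2 h RT.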

Several values for one entry are separate records, joined by “and”; a condition that tells them apart may be missing. Equal entries are not always repeated. Records with an inconclusive call do not appear. Some compounds were tested as several samples or in several runs, with calls that do not always agree. Activity calls are given as the source filed them. Unless noted, the call rests on the fitted dose curve; in most records, active means well fitted curve in the direction sought with a large enough effect in the repeat runs; inconclusive means weak or mixed curves; inactive means no such curve, though single readings can be large; an effect the other way counts as inactive or inconclusive.

Sequence of Bile acid receptor (Homo sapiens) (Q96RI1 whole entry, looked up): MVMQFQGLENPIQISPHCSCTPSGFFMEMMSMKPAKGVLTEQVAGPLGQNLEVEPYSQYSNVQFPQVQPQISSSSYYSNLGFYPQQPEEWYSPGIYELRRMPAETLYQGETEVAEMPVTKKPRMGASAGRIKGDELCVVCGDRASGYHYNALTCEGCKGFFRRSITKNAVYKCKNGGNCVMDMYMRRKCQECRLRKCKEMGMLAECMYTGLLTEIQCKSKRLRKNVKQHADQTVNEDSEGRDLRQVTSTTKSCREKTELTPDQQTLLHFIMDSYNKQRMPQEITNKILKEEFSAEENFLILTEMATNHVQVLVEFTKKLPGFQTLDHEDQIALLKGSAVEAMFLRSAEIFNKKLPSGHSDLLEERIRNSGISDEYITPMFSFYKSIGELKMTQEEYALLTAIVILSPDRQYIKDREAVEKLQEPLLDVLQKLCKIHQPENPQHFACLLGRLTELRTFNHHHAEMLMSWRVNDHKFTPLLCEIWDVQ
Sequence of Retinoic acid receptor RXR-alpha (Homo sapiens) (P19793 whole entry, looked up): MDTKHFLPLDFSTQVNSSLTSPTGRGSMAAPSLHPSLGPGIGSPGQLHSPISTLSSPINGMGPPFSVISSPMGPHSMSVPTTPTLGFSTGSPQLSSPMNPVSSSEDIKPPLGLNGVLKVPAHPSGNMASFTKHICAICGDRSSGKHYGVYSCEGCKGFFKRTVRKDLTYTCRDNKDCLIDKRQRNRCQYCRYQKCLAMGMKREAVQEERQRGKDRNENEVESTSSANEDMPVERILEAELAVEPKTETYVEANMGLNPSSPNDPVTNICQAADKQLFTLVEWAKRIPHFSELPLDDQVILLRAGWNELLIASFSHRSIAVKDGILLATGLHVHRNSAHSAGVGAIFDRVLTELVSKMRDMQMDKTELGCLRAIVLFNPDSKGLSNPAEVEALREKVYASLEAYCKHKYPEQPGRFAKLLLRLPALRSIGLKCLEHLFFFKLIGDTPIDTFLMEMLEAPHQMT
Sequence of Peroxisome proliferator-activated receptor delta (Homo sapiens) (Q03181 whole entry, looked up): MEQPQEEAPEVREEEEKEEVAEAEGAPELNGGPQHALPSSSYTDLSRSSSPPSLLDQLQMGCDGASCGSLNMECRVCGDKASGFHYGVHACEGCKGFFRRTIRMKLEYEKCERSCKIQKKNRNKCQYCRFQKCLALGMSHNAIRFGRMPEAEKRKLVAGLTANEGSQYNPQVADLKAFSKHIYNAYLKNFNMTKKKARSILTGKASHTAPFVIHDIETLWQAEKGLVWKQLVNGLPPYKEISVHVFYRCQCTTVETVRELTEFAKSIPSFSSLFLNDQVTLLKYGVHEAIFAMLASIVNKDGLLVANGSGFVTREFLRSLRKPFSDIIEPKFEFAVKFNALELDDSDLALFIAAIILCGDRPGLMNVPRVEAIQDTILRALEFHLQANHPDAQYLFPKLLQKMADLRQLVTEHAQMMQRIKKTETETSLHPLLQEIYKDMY
Sequence of Vitamin D3 receptor (Homo sapiens) (P11473 whole entry, looked up): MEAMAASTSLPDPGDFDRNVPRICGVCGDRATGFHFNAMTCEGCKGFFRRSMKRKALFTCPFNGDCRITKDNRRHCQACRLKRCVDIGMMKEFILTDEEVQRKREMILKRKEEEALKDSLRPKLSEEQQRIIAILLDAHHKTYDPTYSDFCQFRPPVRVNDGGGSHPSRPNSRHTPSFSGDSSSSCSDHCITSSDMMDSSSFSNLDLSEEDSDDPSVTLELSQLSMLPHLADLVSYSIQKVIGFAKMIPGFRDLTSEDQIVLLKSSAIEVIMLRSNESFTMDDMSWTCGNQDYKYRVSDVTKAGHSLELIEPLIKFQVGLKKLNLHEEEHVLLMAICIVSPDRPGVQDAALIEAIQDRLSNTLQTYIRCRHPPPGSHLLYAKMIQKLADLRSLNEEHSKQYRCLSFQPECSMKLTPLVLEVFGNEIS

As for `CC(=O)[O][Sn]([c]1ccccc1)([c]1ccccc1)[c]1ccccc1`, the Potency in test [1] was 97.7 nM (active); in [2] it was 97.7 nM (active); in test [3] it was 87.1 nM (active); in test [4] it was 219 nM (active); in [5], 2450 nM (active); in test [6], 13.8 µM (active). For the same compound, the values for the Potency in test [7], in test [8] and in test [9] were 96.9 nM (active), 24.3 nM (active) and 3.89 µM (active), respectively.

As for `COc1ccc2c(c1OC)C(=O)O[C@@H]2[C@H]1c2cc3c(cc2CCN1C)OCO3`, the Potency entry in test [1], in test [10], in test [11], in test [12], in test [2] and in test [13] was “inactive” in each case. The Potency entry in [3], in test [14], in [7], in test [8], in test [9] and in test [15] was “inactive” each time. The Potency result in [16] was “inactive”.

With `Clc1cc(Cl)c(-c2cc(Cl)c(Cl)cc2Cl)cc1Cl`, the Potency result in [10], in test [17], in test [18], in [19], in test [20] and in test [3] was “inactive” throughout. The Potency result in test [14], in test [6], in [7], in test [8] and in test [9] was “inactive” throughout.

In the case of `O=[N+]([O-])c1cccc2cccc([N+](=O)[O-])c12`, the Potency result in [1], in test [10], in [17], in test [2], in test [18] and in test [20] was “inactive” in each case. Further, the Potency entry in test [4], in test [14], in test [6], in test [7], in test [8] and in test [15] was “inactive” in each case. For the same compound, the Potency result in test [16] was “inactive”.

For the compound `Cc1ccc2cc3c(ccc4ccccc43)c3c2c1CC3`, the Potency entry in test [1], in [2], in test [13], in test [19], in [20] and in test [3] was “inactive” throughout. Moreover, the Potency entry in test [4], in [6], in test [7], in test [8], in [9] and in test [15] was “inactive” each time. The Potency result in [16] was “inactive”.

Turning to `CCCCCCCCCCCCCCn1cc[n+](C)c1`, the Potency in test [1] is 24.6 µM (active) and 21.6 µM (active) and inactive; in test [11] it was 21600 nM (active); in test [2], 21.9 µM (active) and inactive; in test [13], 24.6 µM (active) and 54.4 µM (active) and inactive; in [4], 27.6 µM (active) and 43.2 µM (active) and inactive; in test [6], 6.18 µM (active) and 19.3 µM (active) and inactive. The Potency in test [7] was 27.4 µM (active) and 34 µM (active) and inactive; in test [9], 49.1 µM (active) and 48.5 µM (active) and inactive. Further, the Potency result in test [12], in test [18], in [20] and in test [16] was “inactive” in each case.

Turning to `CSSC`, the Potency entry in test [1], in test [10], in test [12], in [2], in test [13] and in [19] was “inactive” throughout. Moreover, the Potency entry in test [20], in [3], in [4], in [14], in test [6] and in [7] was “inactive” in each case. The Potency result in test [8] and in [9] was “inactive” each time.
